In PubChem BioAssay (NCI):
“And” between values parts separate entries of the source, which are not always exact repeats. Identical values can stand only once. About 83,000 compounds went through this panel and 20% of them were active in at least one assay; those are over-represented in the sample as a whole.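 The test compound was applied at a single concentration to cells in 96-well plates for 48 hours, and percent growth was recorded.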 A number with no mark means an inactive call. The source made the active and inactive calls. Rule for the calls: active = growth percent below 10; inactive = the rest.

System: MDA-MB-468 breast
Experiment: NCI-60 one-dose screen, 48 h (100 = growth as untreated, 0 = no growth, -100 = all killed)
Conditions: 10 µM unless noted

Compound	growth
CC(C)(C)c1[nH]nc2c1C(c1cc3ccccc3[nH]c1=O)Nc1cc(C(=O)OCc3ccccc3)ccc1N2 (centres undefined)	43.7%
Cc1ccc(S(=O)(=O)c2ccccc2)cc1	-10.8% (active)
Cc1c(-c2ccc(O)cc2)n(Cc2ccc(OCCN3CCCCCC3)cc2)c2ccc(O)cc12	74%
COc1cc([C@H](C)c2ccc3ccccc3c2)cc(OC)c1OC	47.3%
Cc1ccc(S(=O)(=O)OCCN(CCOS(=O)(=O)c2ccc(C)cc2)c2c[nH]c(=O)[nH]c2=O)cc1	98.5%
C=C(C)[C@@H]1CC[C@]2(C(=O)N3CCN(C)CC3)CC[C@]3(C)[C@H](CC[C@@H]4[C@@](C)(CCC(=O)O)[C@H](C(=C)C)CC[C@]43C)[C@@H]12	90.1%
CCOC(=O)c1ccc(C(=N)N)cc1	106%
COc1ccc(NC(=O)c2sc3nc(C)c(C(C)=O)cc3c2N)cc1	91.8%
C/C=C(/C)C(=O)O[C@@H]1CC(C)(C)CC2C34OC(=O)[C@@]21CC[C@@]3(C)[C@]1(C)CCC2C(C)(C)C(=O)CC[C@]2(C)C1C[C@@H]4Cl (some centres undefined)	80.5%
CN(C)c1ncnc2c1nnn2C1OC(CO)C(O)C1O (centres undefined)	-26.5% (active)
O=C1/C(=C\c2ccc[nH]2)c2ccccc2N1c1ccccc1	0.806% (active)
COc1ccc(/C(C#N)=C/c2ccccn2)cc1	89% and 82%
O=c1c2ccccc2n2cnc3ccc(Cl)c1c32	79.1%
COc1ccc2c(C3=C(c4c[nH]c5ccccc45)C(=O)N(O)C3=O)coc2c1	88.6%
COc1cc2nc(N3CCC[C@@H](NC(=O)C4COc5ccccc5O4)C3)nc(N)c2cc1OC (some centres undefined)	108% and 103%
COc1ccc2cc(-c3nn(-c4ccc(C(=O)O)cc4)cc3CO)ccc2c1	109%
CC1(C=O)NC(=O)NC1=O (centres undefined)	101%
CC[C@H](CC[C@@H](C)[C@H]1CC[C@H]2[C@@H]3CC=C4C[C@@H](OCCc5nn[nH]n5)CC[C@]4(C)[C@H]3CC[C@]12C)C(C)C	118%
CCCCCCNC(=O)c1cc(NCc2cc(O)ccc2O)ccc1O	65.6%
Cc1ccc(-c2nnc(SCc3ccc(O)c4ncccc34)n2-c2ccccc2)cc1	9.08% (active)

Compound	growth
CCOC(=O)c1c(C)oc2ncnc(N3CCN(C(=O)COc4ccc(SC)cc4)CC3)c12	81.9%
CN([O-])c1nc(N(C)[O-])nc(N2CCOCC2)n1.CN([O-])c1nc(N(C)[OH2+])nc(N2CCOCC2)n1.[Fe+3]	-52.3% [100 µM] (active)
COc1cc([C@@H]2c3cc4c(cc3C(Br)[C@H]3COC(=O)[C@H]23)OCO4)cc(OC)c1OC (some centres undefined)	-49.3% (active)
COc1nccc2c(Sc3ccccc3)nc(N)nc12	112%
Cc1n(Cc2ccc3ccccc3c2)c(Cl)c(Cl)[n+]1Cc1ccc2ccccc2c1	-19.5% (active)
COc1ccc(CNC(=O)[C@H](O)[C@@H](N)Cc2ccccc2)cc1	106%
O=C(Nc1ccc(Nc2ccncc2)cc1)c1ccc([N+](=O)[O-])cc1	-28.1% (active)
Cc1cc2nc(CC(=O)c3ccccc3)c(=O)[nH]c2cc1C	103%
CCCCCCCCCCCCCCCCCC1=NCCN1CCOC1=C(Cl)C(=O)c2ccccc2C1=O	-50.1% (active)
COc1ccc(-c2nocc2-c2cc(OC)c(OC)c(OC)c2)cc1	-15.5% (active)
Oc1ccc(Cc2ccccc2)c2cccnc12	-21.1% (active)
O=C1OC(c2nc3ccccc3s2)=C/C1=C\c1ccc(O)cc1	114%
C=C(C)[C@@H]1CC[C@]2(C(=O)NCCNCCNC(=O)OC(C)(C)C)CC[C@]3(C)[C@H](CC[C@@H]4[C@@]5(C)CCC(=O)C(C)(C)[C@@H]5CC[C@]43C)[C@@H]12	53.5% [100 µM]
COCCn1cc(-c2nc(-c3cc4cccnc4[nH]3)cs2)c2cc(OC)ccc21	-24% (active)
CCCNc1nc(SC)nc(-c2cccc(N)c2)c1C#N	114%
COc1ccc(CCN2C(=O)CSC2=S)cc1	12.9%
O=c1oc2ccc(I)cc2c(=O)n1-c1ccc(I)cc1F	-2.07% (active)
CCOC(=O)C(C#N)=C1CCN(C)CC1	123%
C=CCN(C)S(=O)(=O)/N=C1\NC(=O)NC1=C(Cl)Cl	28.7%
